As a reminder, the inhibition is the drop in the measured response relative to a control, in per cent.

Hit rate of the full screen: of about 360,000 compounds, about 2,700 (0.75%) were called active. What follows is part of a selection rich in actives, with near analogues and random picks from the rest. Unmarked numbers belong to inactive results. Cut-off read from the data, not from the text of the source: active = inhibition above about 4.5%; inactive = the rest.

The subject of this assay is Methionine sulfoxide reductase A (Bos taurus). As to the kind of experiment: inhibition of methionine sulfoxide reductase A – biochemical, absorbance, bovine, HTS, primary screen (AID 651718).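 Note: 0% = vehicle wells with enzyme and 100% = reference inhibitor wells.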 To be noted: purified bovine MsrA, absorbance read-out; at 15.5 µM; active compounds read high.
As to `Cc1ccc(C)c(N2C(=O)CS/C2=N\NC(=O)c2ccccc2Cl)c1`, the inhibition is 0.65%.

In the case of `Oc1c(C(c2ccco2)N2CCC3(CC2)OCCO3)sc2ncnn12` (configuration not stated), the inhibition is 1.08%.

Turning to `O=C(COC(=O)/C=C/c1cn(-c2ccccc2)nc1-c1cccnc1)Nc1ccc(Cl)cc1Cl`, the inhibition is 0.05%.

Consider `CC1CCCCN1S(=O)(=O)c1ccc(C(=O)Nc2nnc(-c3cccs3)o2)cc1` (configuration not stated), for which the inhibition was 4.79% (active).

Consider `O=C(NCc1ccccc1)[C@H]1CCCN1C(=O)[C@H]1CCCN1C(=O)c1cc(F)cc(F)c1`, for which the inhibition was 0.16%.

For the compound `O=C(N/N=C/c1cccc(OC(=O)c2ccc([N+](=O)[O-])cc2)c1)c1cccnc1`, the inhibition was -0.13%.

On to `Nc1nc2c(ncn2[C@@H]2O[C@H](C(=O)N[C@@H](Cc3ccccc3)C(=O)NCc3ccccc3)[C@@H](O)[C@H]2O)c(=O)[nH]1`, for which the inhibition was -0.25%.

In the case of `CC(C)c1ccc(/C=C2\NC(=O)NC2=O)cc1`, the inhibition is 1.9%.

For `CCOc1ccccc1/C=N/NC(=O)CNC(=O)COc1ccccc1`, the inhibition is 0.86%.

With `CCC(=O)c1ccc(OC(=O)/C=C/c2cc(OC)c(OC)c(OC)c2)cc1`, the inhibition was 1.16%.

Regarding `COC(=O)[C@]12C[C@H](CC(=O)NCCC(C)C)C(=O)N(CCc3ccc(OC)c(OC)c3)C1=C[C@H](C(C)(C)C)O[C@@H]2C`, the inhibition was -0.48%.

On to `CC(=NNC(N)=O)c1ccc(Cl)c(-n2cccc2)c1`, for which the inhibition was -0.35%.

As for `Cc1cc(Cl)ccc1OCc1nc(-c2ccncc2)no1`, the inhibition is 0.44%.

`COc1ccc(/C=C/C(=O)NC(=S)N2CCCC(C(N)=O)C2)cc1` (configuration not stated): the inhibition is 5.75% (active).

Turning to `Nc1nnnn1/N=C/c1cccc(Br)c1`, the inhibition is 0.5%.

Regarding `CC1CCN(C(=O)c2ncn3c2C(=O)N[C@@H](C)C3)CC1`, the inhibition is 0.14%.

In the case of `Cc1ccc(C(=O)N/C(=C\c2cn(C)c3ccccc23)C(=O)N2CCN(C)CC2)cc1`, the inhibition was 3.12%.

Turning to `N#Cc1ccc(S(=O)(=O)NCC(=O)OCC(=O)NCCc2ccccc2)cc1`, the inhibition was 0.77%.

`COC(=O)Cc1nnn2c1[C@H](C)[C@@H](OC)c1cc(Br)ccc1-2`: the inhibition is 0.56%.

For the compound `Cc1cccc(-n2c(N)c(C(=O)N3CCN(C)CC3)sc2=S)c1`, the inhibition is 2.37%.

As to `CC(C(=O)NC1CCCC1)N1CCN(S(=O)(=O)c2ccccc2Cl)CC1` (configuration not stated), the inhibition was -0.92%.

As for `O=S1(=O)N=C(N(CCO)/N=C/c2ccccc2F)c2ccccc21`, the inhibition was 5.01% (active).

Take `CC(/C=N/NC(=O)c1cc(-c2ccc3ccccc3c2)n[nH]1)=C\c1ccco1`: the inhibition is 2.77%.

In the case of `CCOc1ccc(/C=C(/C#N)c2nnc(N3CCOCC3)n2-c2ccccc2)cc1OC`, the inhibition was 6.28% (active).

Regarding `O=C(O)c1ccc(F)c(S(=O)(=O)Nc2ccccc2)c1`, the inhibition is -0.45%.

In the case of `CNC(=O)/C(=C\C=C\c1ccccc1)NC(=O)c1ccc([N+](=O)[O-])cc1`, the inhibition is 5.69% (active).

Regarding `O=C(N/N=C/c1ccc2c(c1)OCO2)c1ccc(Cn2cc([N+](=O)[O-])cn2)o1`, the inhibition was 6.14% (active).

Regarding `O=C(O)c1ccc(NN=CC2=C(N3CCOCC3)/C(=C/c3ccccc3)CC2)cc1`, the inhibition was 2.43%.

For `C[C@@H]1CN([C@H](C)CO)C(=O)CCCn2cc(nn2)CO[C@H]1CN(C)C(=O)Nc1ccc(N2CCCCC2)cc1`, the inhibition is 0.88%.

Consider `C[C@H](O)[C@@H]1CN2CCc3ccc(-c4ccc5c(c4)OCO5)cc3[C@@H]2C[C@@H]1N(C)C(=O)C1CCCCC1`, for which the inhibition is -0.49%.

Regarding `COC(=O)C1=C(C)N(Cc2ccc(C(F)(F)F)cc2)C(=NCc2ccccc2)NC1c1ccccc1C(F)(F)F` (configuration not stated), the inhibition is 2.37%.

Turning to `CCOc1cc(/C=N/NC(=O)c2ccncc2)cc(Br)c1O`, the inhibition was 2.43%.

For `COC(=O)/C(C#N)=C/c1occc1C`, the inhibition was 5.68% (active).

Take `Cc1ccc(NC(=O)/C(=C\c2ccccc2)NC(=O)c2ccco2)cc1`: the inhibition was 1.7%.

Consider `CCOc1ccc(/C=N\NC(=O)c2c(C)nc3cc(C)ccn23)cc1`, for which the inhibition was 3.14%.

On to `O=C(Cc1c[nH]c2ccccc12)N/N=C/c1cccc(F)c1`, for which the inhibition is 0.41%.

On to `CN1CCN(CCC(=O)N/N=C/C=C2\N(C)c3ccccc3C2(C)C)CC1`, for which the inhibition was 4.78% (active).

Turning to `CCOc1ccccc1C(=O)N1CCC[C@@H]1C(=O)N1CCC[C@H]1C(=O)NCc1ccccc1`, the inhibition was 0%.

Take `COc1ccc(C2=NS(=O)(=O)N(C)C(C(=O)N3CCCCC3)=C2)cc1`: the inhibition is 5.54% (active).

As for `C[C@@H]1ON(C)[C@H]2C[C@H]3c4cc(N5CCOCC5)ccc4CCN3C[C@@H]12`, the inhibition is -1.23%.

With `CCN1CCCC1CNC(=O)c1cc2cc(OC)c(OC)cc2[nH]1` (configuration not stated), the inhibition is 2.2%.

`CCOc1ccc2[nH]c(C(=O)N/N=C/c3cccc(OC)c3OC)cc2c1`: the inhibition was 5.19% (active).

Turning to `CS(=O)(=O)c1ccc2nc(NC(=O)c3ccc(Cl)nc3)sc2c1`, the inhibition is 4.77% (active).

Consider `CCOC(=O)C(C)n1cnc2c(nnn2-c2ccc(F)cc2)c1=O` (configuration not stated), for which the inhibition was -0.86%.

As for `Cc1c(C=O)c2ccccn2c1C(=O)c1ccncc1`, the inhibition is 4.76% (active).

As for `COc1cc(/C=N/NC(=S)Nc2cccnc2)cc(OC)c1O`, the inhibition is 4.5%.

As for `CC1CC(c2ccccc2)n2nc(NC(=O)c3cccs3)nc2N1` (configuration not stated), the inhibition was -0.81%.

In the case of `O=C(O)Cn1cnc2c(NCc3ccccc3)ncnc21`, the inhibition is 0.37%.

`Cc1cc(C)nc(N2C(=O)CC(Cc3ccccc3)C2=O)n1` (configuration not stated): the inhibition is -1.66%.

Turning to `CCCCOCC1CN(CCCC)S(=O)(=O)c2c(Oc3ccc(F)cc3)cccc2O1` (configuration not stated), the inhibition was 0.09%.

Regarding `COc1cc(/C=N/NC(=O)Nc2ccccc2)ccc1OCCOc1ccccc1C`, the inhibition was 0.83%.

With `O=C(C(=O)N1CCC(CNC(=O)c2cccnc2Cl)CC1)c1cccs1`, the inhibition was 0.64%.

Take `O=C1C=C(c2cccc(Cl)c2O)C[C@@H](c2ccc(F)cc2)C1`: the inhibition was -0.68%.

Regarding `CCCN(CC(=O)Nc1ccccc1OC)C(=O)CCC(=O)c1ccc(F)cc1`, the inhibition was -0.69%.

Turning to `CCN(CC)c1ccc(/C=N/NC(=O)CNC(=O)c2cccnc2)cc1`, the inhibition is 4.63% (active).

With `COC(=O)[C@]12C[C@H](CC(=O)NCc3ccccc3)C(=O)N(CCC3=CCCCC3)C1=C[C@H](C(C)(C)C)O[C@@H]2C`, the inhibition was 0.95%.

As to `C[C@@H](CN1C2=NC[C@@H](Cc3ccccc3)N2C[C@H]1Cc1ccc(O)cc1)NC(=O)CCC1CCCCC1`, the inhibition is -0.6%.

The values above are taken from PubChem BioAssay AID651718 (The Scripps Research Institute Molecular Screening Center, 2012).
